# Only a selection was taken, and the strongest signals are over-represented in it overall.
# B1: CBP21 (Serratia marcescens), O83009 (protein)
# chain: MNKTSRTLLSLGLLSAAMFGVSQQANAHGYVESPASRAYQCKLQLNTQCGSVQYEPQSVEGLKGFPQAGPADGHIASADKSTFFELDQQTPTRWNKLNLKTGPNSFTWKLTARHSTTSWRYFITKPNWDASQPLTRASFDLTPFCQFNDGGAIPAAQVTHQCNIPADRSGSHVILAVWDIADTANAFYQAIDVNLSK
# Key:
# Assay in all cases: glycan array binding signal (z-score within array); higher = stronger binding
# Conditions in all cases: glycan notation: IUPAC condensed, linker removed
# [1] = target: Fuc(a1-2)Gal(b1-3)GlcNAc(b1-2)Man(a1-3)[Fuc(a1-2)Gal(b1-3)GlcNAc(b1-2)Man(a1-6)]Man(b1-4)GlcNAc(b1-4)GlcNAc
# How it was run: (§1)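 The binding signal is a Z-score computed within each array. Data were drawn from 3228 arrays in the Consortium for Functional Glycomics database, restricted to those with a known protein sequence. Scores were averaged over arrays of the same protein sequence at different concentrations or buffers, and over linkers, and negative values can be taken as non-binding.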
# [2] = target: Fuc(a1-2)Gal(b1-4)GlcNAc6S
# How it was run: as §1
# [3] = target: Fuc(a1-2)Gal(b1-4)[Fuc(a1-3)]GlcNAc(b1-2)[Fuc(a1-2)Gal(b1-4)[Fuc(a1-3)]GlcNAc(b1-4)]Man(a1-3)[Fuc(a1-2)Gal(b1-4)[Fuc(a1-3)]GlcNAc(b1-2)Man(a1-6)]Man(b1-4)GlcNAc(b1-4)GlcNAc
# How it was run: as §1
# [4] = target: Fuc(a1-2)Gal(b1-4)[Fuc(a1-3)]GlcNAc(b1-3)Gal(b1-4)[Fuc(a1-3)]GlcNAc(b1-3)Gal(b1-4)[Fuc(a1-3)]GlcNAc
# How it was run: as §1
# [5] = target: Fuc(a1-2)Gal6S(b1-3)GlcNAc
# How it was run: as §1
# [6] = target: Fuc(a1-2)[Gal(a1-3)]Gal(b1-4)GlcNAc(b1-3)[Fuc(a1-2)[Gal(a1-3)]Gal(b1-4)GlcNAc(b1-6)]GalNAc
# How it was run: as §1
# [7] = target: Fuc(a1-2)[GalNAc(a1-3)]Gal(b1-4)Glc
# How it was run: as §1
# [8] = target: Fuc(a1-2)[GalNAc(a1-3)]Gal(b1-4)GlcNAc(b1-2)Man(a1-3)[Fuc(a1-2)[GalNAc(a1-3)]Gal(b1-4)GlcNAc(b1-2)Man(a1-6)]Man(b1-4)GlcNAc(b1-4)[Fuc(a1-6)]GlcNAc
# How it was run: as §1
# [9] = target: Fuc(a1-3)[Gal(b1-4)]GlcNAc(b1-2)Man(a1-3)[Fuc(a1-3)[Gal(b1-4)]GlcNAc(b1-2)Man(a1-6)]Man(b1-4)GlcNAc(b1-4)GlcNAc
# How it was run: as §1
# [10] = target: Fuc(a1-3)[Gal(b1-4)]GlcNAc(b1-3)Gal(b1-4)[Fuc(a1-3)]GlcNAc(b1-3)Gal(b1-4)[Fuc(a1-3)]GlcNAc
# How it was run: as §1
# [11] = target: Fuc(a1-3)[Gal(b1-4)]GlcNAc(b1-3)GalNAc
# How it was run: as §1
# [12] = target: Gal(a1-3)Gal
# How it was run: as §1
# [13] = target: Gal(b1-3)GalNAc(a1-3)[Fuc(a1-2)]Gal(b1-4)Glc
# How it was run: as §1
# [14] = target: Gal(b1-3)GlcNAc
# How it was run: as §1
# [15] = target: Gal(b1-3)GlcNAc(a1-3)Gal(b1-4)GlcNAc
# How it was run: as §1
# [16] = target: Gal(b1-3)GlcNAc(b1-3)Gal(b1-4)GlcNAc(b1-2)[Gal(b1-3)GlcNAc(b1-3)Gal(b1-4)GlcNAc(b1-6)]Man(a1-6)[Gal(b1-3)GlcNAc(b1-3)Gal(b1-4)GlcNAc(b1-2)Man(a1-3)]Man(b1-4)GlcNAc(b1-4)[Fuc(a1-6)]GlcNAc
# How it was run: as §1
# [17] = target: Gal(b1-4)GlcNAc(b1-3)Gal(b1-4)GlcNAc(b1-3)Gal(b1-4)GlcNAc(b1-2)Man(a1-3)[Gal(b1-4)GlcNAc(b1-3)Gal(b1-4)GlcNAc(b1-3)Gal(b1-4)GlcNAc(b1-2)Man(a1-6)]Man(b1-4)GlcNAc(b1-4)[Fuc(a1-6)]GlcNAc
# How it was run: as §1
# [18] = target: Gal(b1-4)GlcNAc(b1-3)Gal(b1-4)GlcNAc(b1-3)Gal(b1-4)GlcNAc(b1-3)Gal(b1-4)GlcNAc(b1-3)Gal(b1-4)GlcNAc(b1-2)[Gal(b1-4)GlcNAc(b1-3)Gal(b1-4)GlcNAc(b1-3)Gal(b1-4)GlcNAc(b1-3)Gal(b1-4)GlcNAc(b1-3)Gal(b1-4)GlcNAc(b1-6)]Man(a1-6)[Gal(b1-4)GlcNAc(b1-3)Gal(b1-4)GlcNAc(b1-3)Gal(b1-4)GlcNAc(b1-3)Gal(b1-4)GlcNAc(b1-3)Gal(b1-4)GlcNAc(b1-2)Man(a1-3)]Man(b1-4)GlcNAc(b1-4)[Fuc(a1-6)]GlcNAc
# How it was run: as §1
# [19] = target: Gal(b1-4)GlcNAc(b1-3)Gal(b1-4)GlcNAc(b1-3)Gal(b1-4)GlcNAc(b1-3)Gal(b1-4)GlcNAc(b1-3)Gal(b1-4)GlcNAc(b1-3)Gal(b1-4)GlcNAc(b1-2)Man(a1-3)[Gal(b1-4)GlcNAc(b1-3)Gal(b1-4)GlcNAc(b1-3)Gal(b1-4)GlcNAc(b1-3)Gal(b1-4)GlcNAc(b1-3)Gal(b1-4)GlcNAc(b1-3)Gal(b1-4)GlcNAc(b1-2)Man(a1-6)]Man(b1-4)GlcNAc(b1-4)GlcNAc
# How it was run: as §1
# [20] = target: Gal(b1-4)GlcNAc(b1-3)Gal(b1-4)[Fuc(a1-3)]GlcNAc(b1-3)Gal(b1-4)[Fuc(a1-3)]GlcNAc
# How it was run: as §1
# [21] = target: Gal(b1-6)Gal
# How it was run: as §1
# [22] = target: Gal3S(b1-4)GlcNAc
# How it was run: as §1
# [23] = target: Gal3S6S(b1-4)GlcNAc
# How it was run: as §1
# [24] = target: Gal6S(b1-4)Glc
# How it was run: as §1
# [25] = target: GalNAc(b1-3)GalNAc
# How it was run: as §1
# [26] = target: GalNAc(b1-3)GlcNAc
# How it was run: as §1
# [27] = target: GalNAc(b1-4)Gal(b1-4)Glc
# How it was run: as §1
# [28] = target: GalNAc(b1-4)GlcNAc
# How it was run: as §1
# [29] = target: GalNAc(b1-4)GlcNAc6S
# How it was run: as §1
# [30] = target: GlcA3S(b1-3)Gal(b1-4)GlcNAc(b1-2)Man
# How it was run: as §1
binder,measurement,setting,value
B1,glycan array binding signal (z-score),[1],4.3
same,glycan array binding signal (z-score),[2],-1.02
same,glycan array binding signal (z-score),[3],3.02
same,glycan array binding signal (z-score),[4],2.95
same,glycan array binding signal (z-score),[5],-0.19
same,glycan array binding signal (z-score),[6],2.99
same,glycan array binding signal (z-score),[7],-0.513
same,glycan array binding signal (z-score),[8],-0.038
same,glycan array binding signal (z-score),[9],-0.009
same,glycan array binding signal (z-score),[10],-1.15
same,glycan array binding signal (z-score),[11],0.402
same,glycan array binding signal (z-score),[12],-0.172
same,glycan array binding signal (z-score),[13],-0.45
same,glycan array binding signal (z-score),[14],-0.226
same,glycan array binding signal (z-score),[15],0.425
same,glycan array binding signal (z-score),[16],3.27
same,glycan array binding signal (z-score),[17],2.68
same,glycan array binding signal (z-score),[18],2.67
same,glycan array binding signal (z-score),[19],1.21
same,glycan array binding signal (z-score),[20],-0.565
same,glycan array binding signal (z-score),[21],-0.589
same,glycan array binding signal (z-score),[22],1.21
same,glycan array binding signal (z-score),[23],0.23
same,glycan array binding signal (z-score),[24],-0.3
same,glycan array binding signal (z-score),[25],-0.453
same,glycan array binding signal (z-score),[26],-0.162
same,glycan array binding signal (z-score),[27],1.03
same,glycan array binding signal (z-score),[28],0.482
same,glycan array binding signal (z-score),[29],0.16
same,glycan array binding signal (z-score),[30],-1.64

# — the supplement of paper PMC8728848
